Assay results: PubChem BioAssay (NCATS)
“And” between values parts separate entries of the source, which are not always exact repeats. Equal entries are not always repeated. Records with an inconclusive call do not appear. The source made the active and inactive calls. Unless noted, the call rests on the fitted dose curve; in most records, active means well fitted curve in the direction sought with a large enough effect in the repeat runs; inconclusive means weak or mixed curves; inactive means no such curve, though single readings can be large; an effect the other way counts as inactive or inconclusive.

Tests used:
[1] = target: Nuclear receptor ROR-gamma (Homo sapiens) (UniProt P51449); test: qHTS assay for small molecule antagonists of the retinoid-related orphan receptor gamma (ROR-gamma) signaling pathway (AID 651802; active means well fitted curve in the direction sought with a large enough effect; an effect the other way counts as inactive or inconclusive;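 further: CHO cells with doxycycline-induced ROR-gamma expression; luciferase reporter luminescence driven by ROR response element; series mostly up to about 92 µM; on the % scale 0 is the no-effect control and ±100 the full control effect; nearly all actives have a fitted effect of over 60% in size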)
How it was run: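 Luminescence (One-Glo, 30 min RT) measured 16 h after compound addition and doxycycline induction at 37C. Reporter: RORE-luciferase under TET-inducible ROR-gamma in CHO cells.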

[2] = qHTS assay for small molecule agonists of the antioxidant response element (ARE) signaling pathway measured by Nrf2-dependant transcriptional activity (AID 720636);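 further: HepG2 cells with an ARE-driven luciferase reporter; % of control where 0% means no effect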
How it was run: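 HepG2 ARE-luc reporter line, 1% dialyzed FBS; 6 hr attachment at 37 C, compound pinned in, 16 hr at 37 C/5% CO2; ONE-Glo, 30 min RT, luminescence read.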

[3] = qHTS assay for small molecule antagonists of the retinoid-related orphan receptor gamma (ROR-gamma) signaling pathway - cell viability counter screen (AID 720652);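 further: CHO reporter cells with doxycycline-induced ROR-gamma expression; series mostly up to about 92 µM; compound exposure lasted 16 hr before ATP read; on the % scale 0 is the no-effect control and ±100 the full control effect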
How it was run: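 Cytotoxicity counter screen: intracellular ATP (CellTiter-Glo luminescence) measured in the doxycycline-induced CHO RORE-luciferase reporter line after 16 hr compound exposure at 37 C, 5% CO2.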

[4] = qHTS assay for small molecule agonists of the antioxidant response element (ARE) signaling pathway measured by Nrf2-dependant transcriptional activity - cell viability counter screen (AID 720653); conditions: ARE-bla HepG2 viability, CellTiter-Glo ATP luminescence, 16 h; hits give low values; further: on the % scale 0 is the no-effect control and ±100 the full control effect
How it was run: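 ARE-bla HepG2 cells treated with compounds for 16 h at 37C; this counter screen measures viability as intracellular ATP by CellTiter-Glo luminescence after 30 min at room temperature.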

[5] = qHTS for compounds that reverse cellular toxicity of Amyloid beta (A-beta) peptide in yeast: LOPAC Validation Assay (AID 720559; active means well fitted curve in the direction sought with a large enough effect; an effect the other way counts as inactive or inconclusive;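 further: plate controls were DMSO for no effect and equimolar ferric chloride plus clioquinol rescue for full effect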)
How it was run: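 Medium dispensed, compounds pinned, A-beta yeast suspension added; plates held at 30 C for 48 hr; absorbance measured at 600 nm to gauge growth; values scaled between DMSO and FeCl3/clioquinol (equimolar) controls.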

[6] = qHTS for Activators of Parkin Expression: LOPAC Validation Assay (NLuc Reporter) (AID 720572; active means well fitted curve in the direction sought with a large enough effect; an effect the other way counts as inactive or inconclusive)
How it was run: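 NLuc signal, read 10 min after reagent and following a prior FLuc read, is normalized to DMSO (0) and positive controls (100%). Cells: neuronal Parkin-promoter coincidence reporter line; compounds tested 7-point, 24 h, 37 C, 5% CO2.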

[7] = target: T1, Hexokinase-4 (Homo sapiens) + Glucokinase regulatory protein (Homo sapiens) (UniProt P35557+Q14397); test: qHTS assay for inhibitors of recombinant human GCK-GKRP interaction: Diaphorase-coupled assay (AID 743205; active means well fitted curve in the direction sought with a large enough effect; an effect the other way counts as inactive or inconclusive)
How it was run: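 25 mM Hepes pH 7.6, 5 mM glucose, 0.4 mM ATP, 4 U/ml G6PDH; 10 nM each GST-GCK/FLAG-GKRP. Kinetic fluorescence read, 1/min × 30 min. Normalized: DMSO ± enzyme = max/min.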

[8] = target: T1, Hexokinase-4 (Homo sapiens) + Glucokinase regulatory protein (Homo sapiens); test: qHTS assay for inhibitors of recombinant human GCK-GKRP interaction: ADP-Glo assay (AID 743206; active means well fitted curve in the direction sought with a large enough effect; an effect the other way counts as inactive or inconclusive;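 further: plate controls were DMSO plus enzyme for no effect and no enzyme for full effect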)
How it was run: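 Pin-transferred compounds meet a 15 nM GST-GCK/15 nM FLAG-GKRP/2 uM S6P mix (dispense concentrations). ATP is then added to 0.4 mM final with 5 mM glucose, and the reaction runs 60 min at room temperature. ADP is quantified luminescently.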

Nuclear receptor ROR-gamma (Homo sapiens), sequence (P51449 whole entry, looked up): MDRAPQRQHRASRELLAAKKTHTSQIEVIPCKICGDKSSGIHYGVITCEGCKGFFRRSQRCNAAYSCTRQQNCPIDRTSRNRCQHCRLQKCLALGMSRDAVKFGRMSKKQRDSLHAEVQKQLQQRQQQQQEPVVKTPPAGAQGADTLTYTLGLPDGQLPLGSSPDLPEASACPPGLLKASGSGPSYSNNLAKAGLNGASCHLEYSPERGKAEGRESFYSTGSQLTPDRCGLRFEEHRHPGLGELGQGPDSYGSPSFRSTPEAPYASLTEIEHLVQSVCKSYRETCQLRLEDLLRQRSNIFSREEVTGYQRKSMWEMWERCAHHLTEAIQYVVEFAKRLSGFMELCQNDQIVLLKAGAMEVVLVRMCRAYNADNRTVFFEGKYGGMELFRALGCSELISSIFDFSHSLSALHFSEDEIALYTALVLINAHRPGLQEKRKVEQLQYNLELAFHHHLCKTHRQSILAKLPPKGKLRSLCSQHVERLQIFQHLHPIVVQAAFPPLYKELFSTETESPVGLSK
T1 sequence (P35557 whole entry, looked up): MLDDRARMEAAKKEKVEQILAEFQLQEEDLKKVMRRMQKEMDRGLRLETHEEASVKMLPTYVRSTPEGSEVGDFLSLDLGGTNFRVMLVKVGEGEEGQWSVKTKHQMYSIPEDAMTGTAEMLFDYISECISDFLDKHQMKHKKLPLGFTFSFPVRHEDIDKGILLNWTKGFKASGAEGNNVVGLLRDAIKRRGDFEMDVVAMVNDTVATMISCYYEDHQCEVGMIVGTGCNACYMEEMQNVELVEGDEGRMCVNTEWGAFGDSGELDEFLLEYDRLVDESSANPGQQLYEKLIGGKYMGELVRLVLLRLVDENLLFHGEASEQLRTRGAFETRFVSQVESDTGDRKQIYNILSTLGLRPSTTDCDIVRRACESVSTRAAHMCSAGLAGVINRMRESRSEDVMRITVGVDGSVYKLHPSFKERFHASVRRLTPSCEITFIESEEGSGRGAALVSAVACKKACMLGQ
T1 sequence (Q14397 whole entry, looked up): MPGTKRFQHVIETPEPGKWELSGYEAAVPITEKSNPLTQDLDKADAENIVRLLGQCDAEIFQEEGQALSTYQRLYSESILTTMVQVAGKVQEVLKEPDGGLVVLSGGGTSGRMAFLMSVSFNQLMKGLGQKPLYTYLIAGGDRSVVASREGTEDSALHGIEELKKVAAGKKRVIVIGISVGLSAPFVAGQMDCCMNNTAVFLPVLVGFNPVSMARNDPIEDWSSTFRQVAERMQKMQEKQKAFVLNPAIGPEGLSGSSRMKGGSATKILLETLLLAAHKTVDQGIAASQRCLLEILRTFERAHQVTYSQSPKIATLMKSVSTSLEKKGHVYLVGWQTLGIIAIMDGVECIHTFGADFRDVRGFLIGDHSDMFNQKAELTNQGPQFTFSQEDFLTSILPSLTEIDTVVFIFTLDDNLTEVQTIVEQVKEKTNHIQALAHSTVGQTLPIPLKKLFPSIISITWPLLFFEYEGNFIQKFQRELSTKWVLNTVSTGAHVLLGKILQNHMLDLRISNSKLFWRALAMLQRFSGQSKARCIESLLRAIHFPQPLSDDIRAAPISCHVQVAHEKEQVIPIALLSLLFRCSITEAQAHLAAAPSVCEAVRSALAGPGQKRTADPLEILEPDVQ

OCc1ccccc1
inactive: Potency [1] | Potency [2] | outcome [3] | max response [4] -4.76%

NC(N)=O
inactive: Potency [1] | Potency [2] | outcome [3] | max response [4] -1.96%

Nc1nccs1
inactive: Potency [1] | Potency [2] | max response [4] -16.1%

CO/N=C(/C(=O)N[C@@H]1C(=O)N2C(C(=O)O)=C(COC(N)=O)CS[C@H]12)c1ccco1
inactive: Potency [1] | Potency [2] | outcome [3] | max response [4] 4.41%

CCCCC
inactive: Potency [1] | Potency [2] | outcome [3] | max response [4] -14.6%

Nc1ncnc2c1ncn2[C@H]1CC[C@@H](CO)O1
inactive: Potency [1] | Potency [2] | outcome [3] | max response [4] -18.5% and 2.96%

CCOC(C)OCC
inactive: Potency [1] | Potency [2] | outcome [3] | max response [4] -4.14%

CC[C@H]1OC(=O)[C@H](C)[C@@H](O[C@H]2C[C@@](C)(OC)[C@@H](O)[C@H](C)O2)[C@H](C)[C@@H](O[C@@H]2O[C@H](C)C[C@H](N(C)C)[C@H]2O)[C@](C)(O)C[C@@H](C)CN(C)[C@H](C)[C@@H](O)[C@]1(C)O
inactive: Potency [1] | Potency [2] | outcome [3] | max response [4] -20.4%

COC(=O)c1ccccc1O
inactive: Potency [1] | Potency [2] | outcome [3] | max response [4] 1.24% and 5.57%

NCCN
inactive: Potency [1] | Potency [2] | outcome [3] | max response [4] -3.91%

Oc1cccc(O)c1O
inactive: Potency [1] | Potency [2] | outcome [3] | max response [4] -24.8%

OCl
inactive: Potency [1] | Potency [2] | outcome [3] | max response [4] -6.58%

Oc1ccc(/C=C/c2cc(O)cc(O)c2)cc1
inactive: Potency [1] | outcome [5] | outcome [6] | outcome [3] | max response [4] 7.43% and -3.23% | outcome [7] | outcome [8]

CC1=CCC2CC1C2(C)C (configuration not stated)
inactive: Potency [1] | Potency [2] | outcome [3] | max response [4] -2.11%

O=P(O)(O)O
inactive: Potency [1] | Potency [2] | outcome [3] | max response [4] -2%

CO
inactive: Potency [1] | Potency [2] | outcome [3] | max response [4] -2.74%

OB(O)O
inactive: Potency [1] | Potency [2] | outcome [3] | max response [4] -7.44% and 3.96%

C/C=C/C=C/C(=O)O
inactive: Potency [1] | Potency [2] | outcome [3] | max response [4] -1.45%

C[C@H](CCC(=O)O)[C@H]1CC[C@H]2[C@@H]3[C@H](O)C[C@@H]4C[C@H](O)CC[C@]4(C)[C@H]3C[C@H](O)[C@]12C
inactive: Potency [1] | Potency [2] | outcome [3] | max response [4] 1.94%

Cc1ncc[nH]1
inactive: Potency [1] | Potency [2] | outcome [3] | max response [4] 2.15%
